In experiment [1] the target is Agonist Androgen Response Element (ARE), AR (gene 367) (UniProt P10275). Kind of experiment: OT_AR_ARELUC_AG_1440: Odyssey Thera (OT) 24-hour CHO-K1 Luciferase Assay for Agonist Androgen Response Element (ARE) (AID 2283379). In short, it runs like this: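 Gain-of-signal reporter endpoint: cells (CHO-K1, hamster) are treated 24 h, luciferin/ATP reagent added, and luminescence compared with DMSO baseline.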

Experiment [2] deals with Estrogen receptor beta (Homo sapiens) (UniProt Q92731). As to the kind of experiment: OT_ER_ERbERb_1440: Odyssey Thera (OT) 24-hour HEK293T Protein-Complementation Assay for Estrogen Receptor-beta/-beta Homodimer (AID 2283380).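 Note: scored as signal increase over DMSO baseline for both agonists and antagonists.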 The method in brief:
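HEK293T cells stably expressing ER beta LBD (aa 310-547) homodimer fragment-complementation reporter, dosed 24 h. Cells formaldehyde-fixed, Draq5-stained; gain in nuclear (agonist) or nuclear plus cytoplasmic (antagonist) fluorescence versus DMSO read by laser scanning cytometry.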

Experiment [3] addresses Bile acid receptor (Homo sapiens) (UniProt Q96RI1). Kind of experiment: OT_FXR_FXRSRC1_0480: Odyssey Thera (OT) 8-hour HEK293T Protein-Complementation Assay for Farnesoid X receptor/SRC-1 Co-activator (AID 2283383). In short, it runs like this:
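Binding of FXR to coactivator SRC-1 was read as fluorescence from a reconstituted split reporter in HEK293T cells, 8 h after chemical addition. Only increases in signal versus DMSO were fit.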

Experiment [4] has the same target. Kind of experiment: OT_FXR_FXRSRC1_1440: Odyssey Thera (OT) 24-hour HEK293T Protein-Complementation Assay for Farnesoid X receptor/SRC-1 Co-activator (AID 2283384). The method in brief: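 Protein-fragment complementation: FXR and SRC-1 fused to reporter fragments that reassemble on interaction, read by fluorescence intensity. Human HEK293T cells measured 24 h post-dose; positive-direction fit versus DMSO.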

Experiment [5] has as its target Retinoic acid receptor RXR-alpha (Homo sapiens) (UniProt P19793). As to the kind of experiment: OT_NURR1_NURR1RXRa_0480: Odyssey Thera (OT) 8-hour HEK293T Protein Complementation Assay for Nurr1/retinoid X receptor (RXR) (AID 2283385). In short, it runs like this:
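Interaction of Nurr1 with RXRα read as reconstituted reporter fluorescence in a HEK293T fragment-complementation system, 8 h post-treatment; increase over DMSO baseline analysed.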

For experiment [6] the target is unchanged. Kind of experiment: OT_NURR1_NURR1RXRa_1440: Odyssey Thera (OT) 24-hour HEK293T Protein Complementation Assay for Nurr1/retinoid X receptor (RXR) (AID 2283386). In short, it runs like this: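 Gain in fluorescence, fitted relative to DMSO, reflects Nurr1–RXRα association in HEK293T cells after 24 h dosing. Bait and prey are each linked to a reporter-protein fragment that reassembles on interaction.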

The target of experiment [7] is Peroxisome proliferator-activated receptor gamma (Homo sapiens) (UniProt P37231). Kind of experiment: OT_PPARg_PPARgSRC1_0480: Odyssey Thera (OT) 8-hour Protein-Complementation Assay for Peroxisome Proliferator-activated Receptor Gamma / SRC-1 Co-activator (AID 2283387).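 Note: nuclear to cytoplasmic split Venus YFP fluorescence ratio reporting PPARg SRC-1 interaction.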 In short, it runs like this:
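HEK293T transiently transfected with PPARg and SRC-1 fused to Venus YFP fragments, compounds 8 h at 37C. Fixed, Draq5-stained cells imaged; nuclear/cytoplasmic 488 nm fluorescence ratio over at least 350 cells per image; gain fitted versus DMSO.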

The target is the same in experiment [8]. As to the kind of experiment: OT_PPARg_PPARgSRC1_1440: Odyssey Thera (OT) 24-hour Protein-Complementation Assay for Peroxisome Proliferator-activated Receptor Gamma/ SRC-1 Co-activator (AID 2283388). The method in brief: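 Readout: nuclear-to-cytoplasmic 488 nm fluorescence ratio, ≥350 cells per image, 8 images per well, after 24 h compound exposure of HEK293T expressing PPARg/SRC-1 split-YFP fusions. Activity fitted in positive direction against DMSO.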

Experiment [9] can be described thus: CEETOX_H295R_11DCORT: CeeTox H295R High-throughput Steroidogenesis Assay for 11-Deoxycortisol (11DCORT) (AID 2283432; active = hit-call score of the fitted dose curve at least 0.9, where 1 is the maximum; inactive = score below 0.9;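 for AC50: 11-deoxycortisol secreted into the medium measured by LC-MS/MS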). Conditions: actives raise or lower the signal. The method in brief:
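H295R cells prestimulated 48 h with 10 uM forskolin, then exposed 48 h to chemical in 0.1% DMSO. 11-Deoxycortisol in medium quantified by HPLC-MS/MS after MTBE extraction; bidirectional fit versus DMSO. MTT viability read in same wells.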

Experiment [10] is described as follows: CEETOX_H295R_OHPREG: CeeTox H295R High-throughput Steroidogenesis Assay for OH-Pregnenolone (OHPREG) (AID 2283434; active = hit-call score of the fitted dose curve at least 0.9, where 1 is the maximum; inactive = score below 0.9). Conditions: actives raise or lower the signal. The method in brief: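 H295R, 10 uM forskolin pre-stim 48 h; test chemical 48 h, 0.1% DMSO final. MTBE extraction, reverse-phase C18 HPLC-ESI+ MS/MS of medium. Gain/loss vs DMSO; viability by MTT in same wells.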

Experiment [11] in a line: CEETOX_H295R_OHPROG: CeeTox H295R High-throughput Steroidogenesis Assay for OH-Progesterone (OHPROG) (AID 2283435; active = hit-call score of the fitted dose curve at least 0.9, where 1 is the maximum; inactive = score below 0.9;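 for AC50: 17alpha-hydroxyprogesterone secreted into medium measured by HPLC-MS/MS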). Particulars: actives raise or lower the signal. The method in brief: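 Medium steroid levels read by LC-MS/MS after 48 h chemical treatment (0.1% DMSO) of human adrenal H295R cells that had been forskolin-primed (10 uM, 48 h). Gain or loss fitted against DMSO; MTT cytotoxicity checked per well.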

Experiment [12] in a line: CEETOX_H295R_ANDR: CeeTox H295R High-throughput Steroidogenesis Assay for Androstenedione (ANDR) (AID 2283436; active = hit-call score of the fitted dose curve at least 0.9, where 1 is the maximum; inactive = score below 0.9;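 note: human H295R adrenal cells exposed for 48 h with androstenedione measured in medium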). Conditions: actives raise or lower the signal. The method in brief:
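48 h chemical exposure, H295R cells, DMEM/F12 + ITS+ and Nu-Serum. Medium androstenedione: MTBE extraction, C18 reverse-phase HPLC, ESI+ MS/MS. Fit bidirectional vs DMSO; MTT viability in same wells.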

A short description of experiment [13]: CEETOX_H295R_CORTIC: CeeTox H295R High-throughput Steroidogenesis Assay for Corticosterone (CORTIC) (AID 2283437; active = hit-call score of the fitted dose curve at least 0.9, where 1 is the maximum; inactive = score below 0.9;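 note: corticosterone secreted into medium quantified by mass spectrometry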;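 for AC50: human H295R adrenal cells prestimulated with forskolin before chemical exposure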). Conditions: actives raise or lower the signal. In short, it runs like this: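 48 h forskolin (10 uM) prestim, then 48 h chemical exposure, final DMSO 0.1%. Readout: corticosterone in medium by LC-MS/MS after MTBE extraction. Gain/loss fit vs DMSO; MTT viability in same wells.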

Experiment [14] can be described thus: CEETOX_H295R_CORTISOL: CeeTox H295R High-throughput Steroidogenesis Assay for Cortisol (AID 2283438; active = hit-call score of the fitted dose curve at least 0.9, where 1 is the maximum; inactive = score below 0.9). Conditions: actives raise or lower the signal. In short, it runs like this: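 Cortisol measured by HPLC-MS/MS after MTBE extraction of medium from H295R cells exposed 48 h to chemical (0.1% DMSO), following 48 h prestimulation with 10 uM forskolin. Viability assessed by MTT in the same wells.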

Experiment [15] can be described thus: CEETOX_H295R_DOC: CeeTox H295R High-throughput Steroidogenesis Assay for DOC (AID 2283439; active = hit-call score of the fitted dose curve at least 0.9, where 1 is the maximum; inactive = score below 0.9). Conditions: actives raise or lower the signal. In short, it runs like this:
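11-Deoxycorticosterone quantified in medium by MTBE extraction and HPLC-MS/MS after 48 h chemical exposure (0.1% DMSO) of forskolin-primed (10 uM, 48 h) H295R cells. Same-well MTT viability; data fitted bidirectionally against DMSO.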

The target of experiment [16] is Estrogen receptor (Homo sapiens) (UniProt P03372). Kind of experiment: OT_ERa_GFPERaERE_0480: Odyssey Thera (OT) 8-hour HeLa Transcription Induction Assay for Estrogen Receptor (AID 2283381; active = hit-call score of the fitted dose curve at least 0.9, where 1 is the maximum; inactive = score below 0.9). In short, it runs like this: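 Fluorescence microscopy with high-content image analysis measures ERE-driven GFP induction in HeLa cells at 8 h post-dose. Increases fitted against DMSO baseline.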
Chain of Estrogen receptor (Homo sapiens) (P03372 whole entry, looked up): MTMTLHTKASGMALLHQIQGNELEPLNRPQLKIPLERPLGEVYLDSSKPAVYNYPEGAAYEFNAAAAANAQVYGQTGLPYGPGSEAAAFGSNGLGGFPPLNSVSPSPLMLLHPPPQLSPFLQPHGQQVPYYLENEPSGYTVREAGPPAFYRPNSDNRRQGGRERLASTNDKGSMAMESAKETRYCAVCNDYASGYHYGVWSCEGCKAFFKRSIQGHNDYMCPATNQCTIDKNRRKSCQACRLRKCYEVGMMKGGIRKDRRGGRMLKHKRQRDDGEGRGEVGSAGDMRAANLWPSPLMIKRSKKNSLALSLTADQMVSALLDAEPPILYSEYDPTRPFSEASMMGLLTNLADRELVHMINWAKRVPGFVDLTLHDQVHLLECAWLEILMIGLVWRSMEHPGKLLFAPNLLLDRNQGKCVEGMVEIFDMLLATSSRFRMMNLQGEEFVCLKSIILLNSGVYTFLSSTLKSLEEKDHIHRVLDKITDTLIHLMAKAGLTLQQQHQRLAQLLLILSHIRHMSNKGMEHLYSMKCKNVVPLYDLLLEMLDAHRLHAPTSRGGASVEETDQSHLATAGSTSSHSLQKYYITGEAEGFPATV

For experiment [17] the target is unchanged. As to the kind of experiment: OT_ERa_GFPERaERE_0120: Odyssey Thera (OT) 2-hour HeLa Transcription Induction Assay for Estrogen Receptor (AID 2283382). The method in brief: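 Fluorescence-microscopy images of the GFP-ERα/ERE reporter, scored by high-content image algorithms, give the readout. HeLa exposure lasted 2 h, and only signal increase over DMSO was fitted.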

In experiment [18] the target is mouse Estrogen Receptor alpha (Era), Esr1 (gene 13982) (UniProt P19785). As to the kind of experiment: NVS_NR_mERa: NovaScreen (NVS) Nuclear Receptor Binding Assay for mouse Estrogen Receptor alpha (Era) (AID 2283378).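 Note: hit means loss of bound radioligand signal relative to DMSO.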 The method in brief: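 Filter scintillation counts of bound radioligand, measured 18 h post-dose, gave the readout; decreased signal relative to DMSO controls indicated displacement from mouse Era. Primary screen ran in duplicate at 25 uM; active chemicals were retested across concentrations.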
Chain of mouse Estrogen Receptor alpha (Era), Esr1 (gene 13982) (P19785 whole entry, looked up): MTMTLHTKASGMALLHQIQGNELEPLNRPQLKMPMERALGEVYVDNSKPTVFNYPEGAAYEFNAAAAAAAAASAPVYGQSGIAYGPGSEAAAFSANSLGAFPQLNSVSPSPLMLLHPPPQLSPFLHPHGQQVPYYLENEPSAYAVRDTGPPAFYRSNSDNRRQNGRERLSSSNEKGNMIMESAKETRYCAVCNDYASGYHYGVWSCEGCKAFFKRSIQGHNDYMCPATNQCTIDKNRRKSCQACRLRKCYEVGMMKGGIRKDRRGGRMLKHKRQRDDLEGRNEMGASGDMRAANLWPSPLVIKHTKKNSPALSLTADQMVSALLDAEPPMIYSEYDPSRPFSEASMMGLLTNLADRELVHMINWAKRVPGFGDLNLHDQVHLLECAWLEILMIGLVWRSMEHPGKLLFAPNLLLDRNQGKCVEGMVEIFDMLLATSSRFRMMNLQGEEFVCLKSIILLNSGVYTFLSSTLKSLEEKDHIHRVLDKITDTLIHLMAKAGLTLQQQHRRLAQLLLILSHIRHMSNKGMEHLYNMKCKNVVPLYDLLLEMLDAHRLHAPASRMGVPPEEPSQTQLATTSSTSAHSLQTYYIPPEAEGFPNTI

A short description of experiment [19]: CEETOX_H295R_ESTRADIOL: CeeTox H295R High-throughput Steroidogenesis Assay for Estradiol (AID 2283440; active = hit-call score of the fitted dose curve at least 0.9, where 1 is the maximum; inactive = score below 0.9;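 note: estradiol secreted into medium quantified by LC-MS/MS after dansyl derivatisation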). Particulars: actives raise or lower the signal. The method in brief:
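H295R, 48 h forskolin (10 uM) prestim → 48 h compound, 0.1% DMSO final. Estradiol in medium: MTBE extraction, dansyl chloride derivatization, LC-MS/MS. Fit bidirectional vs DMSO baseline; MTT viability in same wells.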

The nature of experiment [20]: CEETOX_H295R_ESTRONE: CeeTox H295R High-throughput Steroidogenesis Assay for Estrone (AID 2283441; active = hit-call score of the fitted dose curve at least 0.9, where 1 is the maximum; inactive = score below 0.9). Conditions: actives raise or lower the signal. In short, it runs like this: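 Estrone secreted into medium quantified by LC-MS/MS after dansyl chloride derivatization, following 48 h chemical exposure (0.1% DMSO final) of forskolin-prestimulated (10 uM, 48 h) H295R cells; gain or loss fitted against DMSO; MTT viability in same wells.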

Values joined by “and” are separate entries in the source; they are usually repeats but may differ in a detail not shown here. Equal values may be shown once. Results filed as inconclusive are left out. Some compounds were tested as several samples or in several runs, with calls that do not always agree. Active and inactive are the calls of the source. Rule for the calls, unless noted: active = hit-call score of the fitted dose curve at least 0.9, where 1 is the maximum; inconclusive = response in the unintended direction; inactive = score below 0.9.

Chain of Bile acid receptor (Homo sapiens) (Q96RI1 whole entry, looked up): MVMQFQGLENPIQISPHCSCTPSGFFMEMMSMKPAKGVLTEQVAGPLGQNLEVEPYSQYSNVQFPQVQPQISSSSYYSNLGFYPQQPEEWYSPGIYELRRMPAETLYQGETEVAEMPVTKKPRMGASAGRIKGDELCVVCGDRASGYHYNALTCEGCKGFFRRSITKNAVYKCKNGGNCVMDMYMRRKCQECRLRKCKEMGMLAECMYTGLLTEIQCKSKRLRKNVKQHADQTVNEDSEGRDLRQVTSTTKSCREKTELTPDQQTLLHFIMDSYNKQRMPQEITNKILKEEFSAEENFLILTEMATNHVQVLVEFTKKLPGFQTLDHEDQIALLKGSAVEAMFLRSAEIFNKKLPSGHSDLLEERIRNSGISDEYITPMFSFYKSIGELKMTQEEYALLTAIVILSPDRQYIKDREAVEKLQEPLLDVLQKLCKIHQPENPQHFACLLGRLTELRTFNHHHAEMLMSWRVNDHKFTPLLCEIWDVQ
Chain of Estrogen receptor beta (Homo sapiens) (Q92731 whole entry, looked up, the tested form may be a part): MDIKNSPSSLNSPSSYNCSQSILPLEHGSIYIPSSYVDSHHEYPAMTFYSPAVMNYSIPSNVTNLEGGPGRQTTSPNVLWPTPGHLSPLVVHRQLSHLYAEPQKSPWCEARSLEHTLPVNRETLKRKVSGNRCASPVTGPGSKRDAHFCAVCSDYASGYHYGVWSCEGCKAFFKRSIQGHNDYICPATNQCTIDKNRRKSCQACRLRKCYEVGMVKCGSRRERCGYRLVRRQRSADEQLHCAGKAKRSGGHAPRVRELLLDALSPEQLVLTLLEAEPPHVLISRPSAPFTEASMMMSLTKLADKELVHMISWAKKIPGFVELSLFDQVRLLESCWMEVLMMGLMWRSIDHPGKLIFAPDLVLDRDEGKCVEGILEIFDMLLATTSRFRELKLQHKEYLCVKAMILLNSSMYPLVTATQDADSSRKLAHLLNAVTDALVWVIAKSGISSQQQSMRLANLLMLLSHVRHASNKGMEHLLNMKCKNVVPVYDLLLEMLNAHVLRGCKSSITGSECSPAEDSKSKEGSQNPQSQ
Chain of Retinoic acid receptor RXR-alpha (Homo sapiens) (P19793 whole entry, looked up, the tested form may be a part): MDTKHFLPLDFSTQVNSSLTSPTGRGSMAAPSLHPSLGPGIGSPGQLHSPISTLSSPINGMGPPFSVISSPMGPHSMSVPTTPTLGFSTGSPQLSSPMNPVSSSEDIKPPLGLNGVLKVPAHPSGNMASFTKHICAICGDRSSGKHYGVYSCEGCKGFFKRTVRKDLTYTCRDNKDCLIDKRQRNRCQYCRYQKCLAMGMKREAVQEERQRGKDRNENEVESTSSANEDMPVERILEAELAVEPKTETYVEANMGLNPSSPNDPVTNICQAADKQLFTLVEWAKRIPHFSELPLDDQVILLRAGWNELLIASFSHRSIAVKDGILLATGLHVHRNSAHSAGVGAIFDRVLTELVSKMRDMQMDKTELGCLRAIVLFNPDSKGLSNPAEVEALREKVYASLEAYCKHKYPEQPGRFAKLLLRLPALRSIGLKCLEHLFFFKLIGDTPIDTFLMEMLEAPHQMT
Chain of Agonist Androgen Response Element (ARE), AR (gene 367) (P10275 whole entry, looked up): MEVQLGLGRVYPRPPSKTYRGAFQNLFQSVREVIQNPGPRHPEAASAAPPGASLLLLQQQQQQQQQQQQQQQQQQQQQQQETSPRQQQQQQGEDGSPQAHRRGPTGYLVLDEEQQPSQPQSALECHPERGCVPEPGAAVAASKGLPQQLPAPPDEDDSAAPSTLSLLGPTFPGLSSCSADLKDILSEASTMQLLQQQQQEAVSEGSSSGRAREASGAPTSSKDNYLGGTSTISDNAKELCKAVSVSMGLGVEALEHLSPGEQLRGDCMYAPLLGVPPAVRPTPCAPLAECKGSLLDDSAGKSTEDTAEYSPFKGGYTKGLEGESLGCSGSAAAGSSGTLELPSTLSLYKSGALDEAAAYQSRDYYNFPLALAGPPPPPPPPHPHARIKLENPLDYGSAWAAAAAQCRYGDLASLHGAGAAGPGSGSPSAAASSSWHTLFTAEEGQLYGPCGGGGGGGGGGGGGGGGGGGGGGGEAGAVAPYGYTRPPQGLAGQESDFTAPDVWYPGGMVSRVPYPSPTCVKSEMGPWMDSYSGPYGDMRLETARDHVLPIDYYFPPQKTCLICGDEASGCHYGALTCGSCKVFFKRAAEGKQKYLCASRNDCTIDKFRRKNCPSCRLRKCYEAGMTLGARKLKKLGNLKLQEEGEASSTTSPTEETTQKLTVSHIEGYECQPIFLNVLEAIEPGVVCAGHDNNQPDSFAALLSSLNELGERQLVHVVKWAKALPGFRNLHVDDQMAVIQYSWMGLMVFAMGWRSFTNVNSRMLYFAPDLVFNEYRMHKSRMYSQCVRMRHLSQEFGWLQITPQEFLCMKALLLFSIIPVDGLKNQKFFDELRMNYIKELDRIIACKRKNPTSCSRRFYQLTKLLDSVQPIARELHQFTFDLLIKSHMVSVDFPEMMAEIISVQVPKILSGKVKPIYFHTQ
Chain of Peroxisome proliferator-activated receptor gamma (Homo sapiens) (P37231 whole entry, looked up, the tested form may be a part): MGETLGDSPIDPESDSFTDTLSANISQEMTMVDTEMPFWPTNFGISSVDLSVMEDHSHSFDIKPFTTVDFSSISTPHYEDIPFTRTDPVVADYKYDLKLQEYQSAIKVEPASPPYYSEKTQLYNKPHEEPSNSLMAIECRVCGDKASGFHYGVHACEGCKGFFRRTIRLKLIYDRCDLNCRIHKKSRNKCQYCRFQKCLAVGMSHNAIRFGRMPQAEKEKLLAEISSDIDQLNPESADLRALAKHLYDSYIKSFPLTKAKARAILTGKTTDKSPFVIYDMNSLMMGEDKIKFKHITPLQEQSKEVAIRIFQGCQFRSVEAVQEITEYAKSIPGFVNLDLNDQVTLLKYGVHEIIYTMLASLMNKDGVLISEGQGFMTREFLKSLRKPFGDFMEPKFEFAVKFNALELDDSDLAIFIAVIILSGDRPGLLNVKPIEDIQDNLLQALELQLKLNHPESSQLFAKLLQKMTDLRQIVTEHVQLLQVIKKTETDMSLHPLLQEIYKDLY

For orientation: AC50 means the concentration at which the activity in the assay is half-maximal. For the compound `Oc1ccc2c(c1)-c1ccccc1C2`, the compound was classed as inactive in experiment [1], in [3], in [4], in experiment [5], in experiment [6] and in [7]. In [8], the compound was classed as inactive. The AC50 is 11 µM (active) in experiment [2]; 40 µM (active) in [9]; 33.7 µM (active) in experiment [10]; 13.5 µM (active) in experiment [11]; 42.3 µM (active) in experiment [12]; 11.5 µM (active) in [13]. Further, the AC50 in [14] is 81.5 µM (active); in [15], 30.3 µM (active).

In the case of `O=c1n(CC2CO2)c(=O)n(CC2CO2)c(=O)n1CC1CO1` (stereo not given), the result in [2], in experiment [16], in experiment [17], in [6], in experiment [7] and in [8] was inactive. Further, the concentration at half-maximal activity (AC50) in experiment [5] was 50 µM (active) and 34.7 µM (active).

Consider `CN(C)c1ccc(N=NS(=O)(=O)O)cc1`, for which the compound was classed as inactive in [1] and in experiment [5].

Consider `COc1cccc(-c2ccc(/C=C\CN3CCCCCC3)cc2Cl)c1`, for which the compound was classed as inactive in experiment [18], in experiment [2], in [16], in [17], in experiment [7] and in experiment [8]. Further, the outcome in experiment [9], in experiment [10], in [11], in experiment [13], in [14] and in experiment [15] was inactive. Besides, the call in experiment [19] and in experiment [20] was inactive. Besides, in experiment [5], the half-maximal activity concentration (AC50) is 10.3 µM (active).

With `CCNc1ccccc1`, the compound was classed as inactive in [1], in experiment [2], in experiment [3], in experiment [4], in experiment [5] and in experiment [6]. Further, the outcome in experiment [7] and in experiment [8] was inactive.

On to `COC(=O)CC(=O)OC`, for which the compound was called inactive in experiment [2], in experiment [16], in [17], in experiment [5], in [6] and in experiment [7]. Also, the compound was classed as inactive in experiment [8].

`CC1(C)C(=O)N(Br)C(=O)N1Br`: the outcome in experiment [1], in experiment [2], in [3], in experiment [4], in [5] and in [6] was inactive. Further, the compound was called inactive in experiment [7] and in experiment [8].

Regarding `CNS(=O)(=O)c1cc(C(=O)N2CCC(CCN3C4CCC3CC(n3c(C)nc5ccccc53)C4)(c3cccc(F)c3)CC2)c(Cl)cc1F` (stereo not given), the call in experiment [1], in experiment [2], in experiment [5], in experiment [7], in [8] and in experiment [10] was inactive. Further, the AC50 in experiment [3] is 12.6 µM (active); in experiment [4], 17.6 µM (active); in experiment [5], 14.3 µM (active); in [6], 28.4 µM (active) and 12.1 µM (active); in [11], 2.65 µM (active); in [12] it was 3.6 µM (active).

For the compound `CCCN(C1CCN(C(=O)C2CCNCC2)CC1)[C@@H]1CCc2ccc(OC)cc2C1`, the outcome in experiment [1], in [7] and in experiment [8] was inactive. Further, the AC50 in experiment [2] is 59.7 µM (active); in experiment [5], 87.3 µM (active); in experiment [6], 64.8 µM (active).

Source of the values: PubChem BioAssay (EPA / NIEHS).
